Source: PubChem BioAssay
Records with an inconclusive call do not appear. Activity calls are given as the source filed them.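 Rule for the calls, unless noted: active = viability at or under a set limit in both replicates, limit being median viability minus 3 SD (cut at about 48% in these data, passing the limit was not always enough); inconclusive = at or under the limit in just one replicate; inactive = at or above the limit in both replicates.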

Columns and labels:
[1] = reducers of endogenous Her2 protein level, primary screen, SKBR3 breast tumor cells, AlphaScreen, ATP viability (AID 461;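 active = Her2 level under about 52% in both replicate screens, with viability over 70% of control, limit read from the data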;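 for Her2 level: lower value means less Her2 protein in the cells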;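 for viability: percent of carrier control wells set as 100% viability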); settings: 18-24 h, measured here: SKBR3 viability, ATP luminescence, at 10 µM
[2] = target: Receptor tyrosine-protein kinase erbB-2 (Homo sapiens) (UniProt P04626); test: as above; settings: 18-24 h, at 10 µM, stronger effect = lower value
Chain of Receptor tyrosine-protein kinase erbB-2 (Homo sapiens) (P04626 whole entry, looked up): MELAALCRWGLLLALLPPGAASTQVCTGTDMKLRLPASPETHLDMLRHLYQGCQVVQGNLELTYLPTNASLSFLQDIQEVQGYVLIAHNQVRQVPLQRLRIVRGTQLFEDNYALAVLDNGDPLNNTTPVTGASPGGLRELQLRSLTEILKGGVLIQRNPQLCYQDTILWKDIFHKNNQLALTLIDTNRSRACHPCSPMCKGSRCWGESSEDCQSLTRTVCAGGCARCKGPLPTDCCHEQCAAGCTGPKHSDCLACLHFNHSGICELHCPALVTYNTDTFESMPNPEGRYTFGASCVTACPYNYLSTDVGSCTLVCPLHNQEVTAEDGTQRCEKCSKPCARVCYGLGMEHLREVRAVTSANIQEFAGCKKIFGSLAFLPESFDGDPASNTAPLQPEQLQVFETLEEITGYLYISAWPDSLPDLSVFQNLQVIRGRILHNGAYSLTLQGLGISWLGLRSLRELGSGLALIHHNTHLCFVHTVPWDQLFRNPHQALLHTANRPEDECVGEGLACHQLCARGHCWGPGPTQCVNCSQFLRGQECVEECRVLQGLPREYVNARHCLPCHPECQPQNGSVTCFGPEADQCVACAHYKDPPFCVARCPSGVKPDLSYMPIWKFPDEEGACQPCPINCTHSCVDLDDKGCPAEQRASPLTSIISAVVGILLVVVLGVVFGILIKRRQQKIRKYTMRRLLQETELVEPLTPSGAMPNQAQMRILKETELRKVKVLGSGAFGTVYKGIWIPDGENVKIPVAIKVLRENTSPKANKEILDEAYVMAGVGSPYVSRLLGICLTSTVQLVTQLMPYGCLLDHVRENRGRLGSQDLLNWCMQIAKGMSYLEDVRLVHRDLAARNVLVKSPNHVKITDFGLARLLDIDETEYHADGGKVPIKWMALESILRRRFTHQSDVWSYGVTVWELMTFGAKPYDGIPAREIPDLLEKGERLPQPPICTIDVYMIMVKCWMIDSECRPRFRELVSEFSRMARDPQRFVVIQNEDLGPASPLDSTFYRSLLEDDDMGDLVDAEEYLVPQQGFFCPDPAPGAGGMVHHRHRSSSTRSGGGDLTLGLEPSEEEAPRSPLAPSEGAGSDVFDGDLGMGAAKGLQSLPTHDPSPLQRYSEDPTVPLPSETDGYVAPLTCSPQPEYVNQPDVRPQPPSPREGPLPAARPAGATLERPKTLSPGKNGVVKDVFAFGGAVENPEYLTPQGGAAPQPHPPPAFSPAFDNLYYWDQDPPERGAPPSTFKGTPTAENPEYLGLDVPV

[3] = SK-BR-3 cell growth inhibitors, pilot screen, 24 h, human (AID 572;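 active = viability at or below 10% of carrier control in both of two separate runs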;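 note: compound exposure lasted between 18 and 24 h rather than exactly 24 h; 100% = carrier-treated control wells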); settings: SK-BR-3 viability, CellTiter-Glo luminescence, at 10 µM, stronger effect = lower value
[4] = HUVEC growth inhibition – cell-based, human, primary screen (AID 575;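 active = viability at or below 30% in both replicate assays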;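 note: 100% = median of untreated cell wells with 0.1% DMSO on each plate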); settings: HUVEC proliferation, CellTiter-Glo luminescence, 72 h; at 10 µM; stronger effect = lower value
[5] = growth inhibitors of H69AR lung tumor, primary screen, human, duplicate replicates (AID 580); settings: H69AR lung tumor cells viability, ATP luminescence, 72 h; at 10 µM; stronger effect = lower value;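 note: 100% = mean luminescence of untreated wells and 0% = no signal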
[6] = reversal of MRP1-mediated doxorubicin resistance, pilot screen, H69AR cells, doxorubicin co-treatment (AID 601;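 active = viability loss from added drug above about 55%, and viability with drug at most 40%, in both replicates, limit read from the data, passing the limit was not always enough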); settings: CellTiter-Glo, 72 h, at 10 µM; for differential viability (reversal): stronger effect = higher value
[7] = 384-well plate pilot, post-Golgi transport modulator project, inhibition of yeast transport mutant growth (AID 636; in the data active = inhibition above about 31%); settings: absorbance 615 nm, about 18 h, stronger effect = higher value
[8] = growth suppression of yeast trafficking mutant, preliminary HTS, modulators of trafficking downstream of Golgi apparatus project, 1536-format plate, OD 615 nm (AID 637; in the data active = inhibition above about 30%); settings: yeast transport mutant growth, absorbance 615 nm, 18 h; stronger effect = higher value
[9] = OD615 S. cerevisiae growth inhibition, permissive medium, pilot counter-assay, permissive growth control for S. cerevisiae lifespan shortening project (AID 705;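 active = growth inhibition above 25% in both replicates, a cutoff set 3 SD above the mean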); settings: OD615, 24 h, at 10 µM, stronger effect = higher value
[10] = Restrictive medium S. cerevisiae growth inhibition, OD615, pilot screen of yeast lifespan reduction project, restrictive growth control (AID 706;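 active = growth inhibition above a set limit, 3 SD over mean compound inhibition, in both replicates, cut at about 43% in these data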;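 note: modified DeaD lifespan yeast strain shifted to restrictive glucose medium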); settings: OD615, 48 h, at 10 µM, stronger effect = higher value
[11] = viability gain of MRP-1-high H69AR cells under doxorubicin, pilot screen, MRP-1 activator project, CellTiter-Glo, duplicate (AID 807;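 active = viability increase at or above a cutoff of the median across tested compounds plus 3 SD, cut at about 8.5% in these data, passing the limit was not always enough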;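 note: compound pretreatment 18-22 h then 72 h combined with doxorubicin; 0% = doxorubicin alone and 100% = vehicle without doxorubicin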); settings: H69AR viability with doxorubicin, CellTiter-Glo luminescence; at 10 µM; stronger effect = higher value
[12] = growth suppression of beta-catenin knockout HCT116, pilot screen, human colon tumor cells (AID 823;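 active = cell viability at or below a set limit in both duplicate runs, the limit being the all-compound median minus 4 SD, cut at about 23% in these data, passing the limit was not always enough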;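 note: 0% = wells killed by 20 µM Hyamine and 100% = untreated DMSO cell wells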); settings: CellTiter-Glo, 60 h, at 10 µM, stronger effect = lower value
[13] = growth suppression of PTEN-deleted HCT116, pilot screen, cell-based, HCT116 clonal line, CellTiter-Glo (AID 824;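 active = viability at or below 27.92% in each of two runs, the all-compound median minus 4 SD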;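 note: 0% = 20 µM Hyamine control and 100% = vehicle cell control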); settings: 60 h, at 10 µM, stronger effect = lower value
[14] = inhibitors of the yeast RAM network, pilot screen, dse1pr::URA3 reporter, 5-FOA selection (AID 869;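 active = inhibition over a set limit, the all-compound mean plus 3 SD, in both replicate runs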;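 note: 0% = DMSO wells with no growth and 100% = 10 µM 1-NA-PP1 with full growth; RAM network block rescues cells from 5-FOA so hits raise OD615 growth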); settings: S. cerevisiae dse1pr::URA3 5-FOA growth, OD615, 2 d; at 10 µM; stronger effect = higher value; strain carries analog-sensitive mutant Cbk1 kinase
[15] = RAM signaling pathway blockade in yeast – S. cerevisiae, Pdr1DBD-CYC8 efflux-inhibited sensitized strain, primary screen (AID 1298;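 active = RAM network inhibition above 8.4% in each of two replicates, 3 SD over the compound average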;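 note: 0% = DMSO untreated cells without growth and 100% = 10 µM 1-NA-PP1 full growth; higher means more yeast growth rescued from 5-FOA killing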); settings: S. cerevisiae cbk1-as DSE1-URA3 strain, 5-FOA growth OD615, 2 d; at 50 µM; stronger effect = higher value
[16] = H69AR cells + 2 uM doxorubicin, measured here: viability with 2 uM doxorubicin, stronger effect = lower value
[17] = H69AR cells, compound alone cytotoxicity

Question: With COc1ccc(NC(=O)CSc2nnc(Cc3cccn3C)n2-c2ccc(F)cc2)cc1 as the molecule, how does the viability [1] read?
Answer: 96%

Question: What about the Her2 level [2] of the same molecule?
Answer: 112% (inactive)

Question: And the viability [3]?
Answer: 96% (inactive)

Question: And the viability [4]?
Answer: 94.4% (inactive)

Question: And the viability [5]?
Answer: 94.8% (inactive)

Question: What about the differential viability (reversal) ([6]; H69AR cells + 2 uM doxorubicin) of the same molecule?
Answer: -14.7% (inactive)

Question: And the viability [6, 16]?
Answer: 110%

Question: What about the viability [6, 17] of the same molecule?
Answer: 94.8%

Question: What about the inhibition [7] of the same molecule?
Answer: -2.27% (inactive)

Question: What about the inhibition [8] of the same molecule?
Answer: -6.5% (inactive)

Question: And the growth inhibition [9]?
Answer: 4.66% (inactive)

Question: What about the growth inhibition [10] of the same molecule?
Answer: 11.6% (inactive)

Question: What about the viability increase [11] of the same molecule?
Answer: -2.27% (inactive)

Question: What about the viability [12] of the same molecule?
Answer: 88.8% (inactive)

Question: What about the viability [13] of the same molecule?
Answer: 86% (inactive)

Question: What about the inhibition [14] of the same molecule?
Answer: 2.56% (inactive)

Question: And the RAM network inhibition [15]?
Answer: 8.6% (inactive)

Question: With COCCCNC(=O)CC1Oc2ccccc2NC1=O (stereo not given) as the molecule, how does the viability [1] read?
Answer: 86.5%

Question: What about the Her2 level [2] of the same molecule?
Answer: 100% (inactive)

Question: And the viability [3]?
Answer: 86.5% (inactive)

Question: And the viability [4]?
Answer: 111% (inactive)

Question: What about the viability [5] of the same molecule?
Answer: 83.3% (inactive)

Question: And the differential viability (reversal) ([6]; H69AR cells + 2 uM doxorubicin)?
Answer: -5.41% (inactive)

Question: What about the viability [6, 16] of the same molecule?
Answer: 88.7%

Question: What about the viability [6, 17] of the same molecule?
Answer: 83.3%

Question: What about the inhibition [7] of the same molecule?
Answer: -5.73% (inactive)

Question: And the inhibition [8]?
Answer: -2.83% (inactive)

Question: What about the growth inhibition [9] of the same molecule?
Answer: -2.61% (inactive)

Question: And the growth inhibition [10]?
Answer: -1.36% (inactive)

Question: And the viability increase [11]?
Answer: 0.06% (inactive)

Question: And the viability [12]?
Answer: 97.6% (inactive)

Question: What about the viability [13] of the same molecule?
Answer: 102% (inactive)

Question: And the inhibition [14]?
Answer: 1.65% (inactive)

Question: What about the RAM network inhibition [15] of the same molecule?
Answer: 2.25% (inactive)

Question: For Cc1cc2ncc(-c3ccc(Cl)cc3)c(N)n2n1, which viability [1] is on record?
Answer: 83%

Question: And the Her2 level [2]?
Answer: 114% (inactive)

Question: What about the viability [3] of the same molecule?
Answer: 83% (inactive)

Question: What about the viability [4] of the same molecule?
Answer: 69.6% (inactive)

Question: What about the viability [5] of the same molecule?
Answer: 82.7% (inactive)

Question: What about the differential viability (reversal) ([6]; H69AR cells + 2 uM doxorubicin) of the same molecule?
Answer: -0.45% (inactive)

Question: What about the viability [6, 16] of the same molecule?
Answer: 83.1%

Question: What about the viability [6, 17] of the same molecule?
Answer: 82.7%

Question: And the inhibition [7]?
Answer: -4.93% (inactive)

Question: What about the inhibition [8] of the same molecule?
Answer: -0.5% (inactive)

Question: And the growth inhibition [9]?
Answer: -12.6% (inactive)

Question: What about the growth inhibition [10] of the same molecule?
Answer: -0.665% (inactive)

Question: What about the viability increase [11] of the same molecule?
Answer: -4.85% (inactive)

Question: And the viability [12]?
Answer: 88% (inactive)

Question: What about the viability [13] of the same molecule?
Answer: 85.4% (inactive)

Question: And the inhibition [14]?
Answer: 1.27% (inactive)

Question: And the RAM network inhibition [15]?
Answer: 1.2% (inactive)

Question: For Cc1cccc(N2CCN(C(=O)Cn3nc(Cc4ccncc4)c4ccccc4c3=O)CC2)c1C, which viability [1] is on record?
Answer: 83%

Question: What about the Her2 level [2] of the same molecule?
Answer: 82% (inactive)

Question: And the viability [3]?
Answer: 83% (inactive)

Question: And the viability [4]?
Answer: 83.9% (inactive)

Question: What about the viability [5] of the same molecule?
Answer: 75.9% (inactive)

Question: What about the differential viability (reversal) ([6]; H69AR cells + 2 uM doxorubicin) of the same molecule?
Answer: -7.61% (inactive)

Question: What about the viability [6, 16] of the same molecule?
Answer: 83.5%

Question: And the viability [6, 17]?
Answer: 75.9%

Question: And the inhibition [7]?
Answer: -5.6% (inactive)

Question: What about the inhibition [8] of the same molecule?
Answer: 1.5% (inactive)

Question: What about the growth inhibition [9] of the same molecule?
Answer: 1.35% (inactive)

Question: And the growth inhibition [10]?
Answer: 6.96% (inactive)

Question: And the viability increase [11]?
Answer: 1.06% (inactive)

Question: And the viability [12]?
Answer: 70.7% (inactive)

Question: And the viability [13]?
Answer: 76% (inactive)

Question: What about the inhibition [14] of the same molecule?
Answer: 0.445% (inactive)

Question: What about the RAM network inhibition [15] of the same molecule?
Answer: 3.21% (inactive)

Question: Which viability [1] does the source give for CC(=O)N(C(C)=O)c1ncc2c([nH]c3ccccc32)c1C#N here?
Answer: 106%

Question: What about the Her2 level [2] of the same molecule?
Answer: 95% (inactive)

Question: And the viability [3]?
Answer: 106% (inactive)

Question: What about the viability [4] of the same molecule?
Answer: 53.4% (inactive)

Question: What about the viability [5] of the same molecule?
Answer: 61.4% (inactive)

Question: What about the differential viability (reversal) ([6]; H69AR cells + 2 uM doxorubicin) of the same molecule?
Answer: -20.5% (inactive)

Question: What about the viability [6, 16] of the same molecule?
Answer: 81.9%

Question: What about the viability [6, 17] of the same molecule?
Answer: 61.4%

Question: And the inhibition [7]?
Answer: -8.13% (inactive)

Question: And the inhibition [8]?
Answer: -7.26% (inactive)

Question: And the growth inhibition [9]?
Answer: -10.9% (inactive)

Question: What about the growth inhibition [10] of the same molecule?
Answer: -11.2% (inactive)

Question: What about the viability increase [11] of the same molecule?
Answer: -7.26% (inactive)

Question: And the viability [12]?
Answer: 66.9% (inactive)

Question: What about the viability [13] of the same molecule?
Answer: 64.7% (inactive)

Question: What about the inhibition [14] of the same molecule?
Answer: 1.25% (inactive)

Question: What about the RAM network inhibition [15] of the same molecule?
Answer: 6.06% (inactive)
